Inconclusive results are not listed. The source made the active and inactive calls. Calls come from the whole dose curve; as a rule, active = well fitted inhibition curve with a large enough effect; inconclusive = small, poorly fitted or top-dose-only effect; inactive = no such curve, though single readings can be large or run the other way.
Molecular target: Coelenterazine h 2-monooxygenase (Renilla reniformis) (UniProt P27652)
Assay: qHTS Assay for Inhibitors of Sea Pansy Luciferase from the GSK Published Protein Kinase Inhibitor Set
Conditions: purified Renilla luciferase, luminescence; series mostly up to 57.5 µM
In short: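 Purified R. reniformis luciferase (1 nM final) with 5 uM coelenterazine h in 50 mM Tris acetate pH 7.5, 100 uM NaCl, 0.01% Tween-20, 0.05% BSA. A titration, about 60 uM to 300 pM; luminescence read after about 2 min.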

Sequence of Coelenterazine h 2-monooxygenase (Renilla reniformis) (P27652 whole entry, looked up): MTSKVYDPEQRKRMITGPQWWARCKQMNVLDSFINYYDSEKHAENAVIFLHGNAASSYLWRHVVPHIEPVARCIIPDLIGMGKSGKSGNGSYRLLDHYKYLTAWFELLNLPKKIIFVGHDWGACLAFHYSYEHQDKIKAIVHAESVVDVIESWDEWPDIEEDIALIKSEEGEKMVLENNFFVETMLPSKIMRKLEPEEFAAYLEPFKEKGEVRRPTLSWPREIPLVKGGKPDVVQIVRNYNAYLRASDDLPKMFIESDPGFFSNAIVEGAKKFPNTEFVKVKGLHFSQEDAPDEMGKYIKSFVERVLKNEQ

Potency, inactive:
CCCN1CCC(Oc2cc(Nc3nc(Nc4cccc(F)c4C(N)=O)c4cc[nH]c4n3)c(OC)cc2Cl)CC1
FC(F)(F)c1cccc(Nc2nccc(-c3cnn4nc(-c5ccccc5)ccc34)n2)c1
COc1cc(N2CCN(C(C)C)CC2)ccc1Nc1nc(Nc2ccc(F)cc2C(=O)NCC(O)CO)c2cc[nH]c2n1 (centres undefined)
COC(=O)Nc1nc2ccc(Oc3ccc(NC(=O)Nc4cccc(Cl)c4)cc3)cc2[nH]1
NS(=O)(=O)c1cccc(Nc2cc(-c3ccc(F)cc3)[nH]n2)c1
CCn1c(-c2nonc2N)nc2c(N3CCCC3)nccc21
CCS(=O)(=O)c1ccc(OC)c(Nc2ncc(-c3cccc(C(C)=O)c3)o2)c1
CCn1c(-c2nonc2N)nc2ccncc21
O=C(Nc1n[nH]c2nnc(-c3cccnc3)cc12)C1CC1
COc1ccc(-c2nn3ncccc3c2-c2ccnc(Nc3ccc(Cl)c(C(F)(F)F)c3)n2)cc1
Cc1ccc(C(=O)NC(C)C)cc1-c1ccc(C(=O)NCC2CC2)cc1
Cc1ccc(O)cc1Nc1ccnc2ccc(S(C)(=O)=O)cc12
CC(C)c1ccc(Nc2nccc(-c3cnn4ncccc34)n2)cc1
c1ccc(-c2[nH]ncc2-c2ccnc(-c3ccc(OCCN4CCOCC4)cc3)c2)nc1
CCOc1nccc2c1nc(-c1nonc1N)n2CC
COc1ccc(CNC(=O)c2ccc(-c3cc(-c4nnc(C)o4)ccc3C)cc2)cc1
Cc1cc(O)cc(C)c1C=Cc1cncc(C(=O)OC(C)(C)C)c1
COc1ccc(-c2cc3c(N)ncnc3o2)cc1
COC(=O)c1sc(-n2cnc3cc(OC)c(OC)cc32)cc1OCc1ccccc1C(F)(F)F
COc1ccc(-c2nn3ncccc3c2-c2ccnc(Nc3ccc(F)c(F)c3)n2)cc1
NS(=O)(=O)c1ccc(Nc2ncc(-c3ccccc3)o2)cc1
CCCNc1cccc(-n2ncc3c(NN=Cc4ccncc4)ncnc32)c1
Cc1cccc(Nc2ncc(-c3ccccc3)o2)c1
ON=C1CCc2cc(-c3nc(C4CCNCC4)[nH]c3-c3ccncc3)ccc21
CNC(=O)c1ncccc1Nc1nc(Nc2cc3c(cc2OC)CCCN3C(=O)CN(C)C)nc2[nH]ccc12
CCn1cc(-c2ccnc3[nH]ccc23)c(-c2cccc(NC(=O)Nc3ccc(OCc4ccccc4)cc3)c2)n1
COc1ccc(-c2nn3ncccc3c2-c2ccnc(Nc3cccc(C(F)(F)F)c3)n2)cc1
Fc1ccc(-c2ncn(C3CCNCC3)c2-c2ccnc(Oc3cccc(F)c3)n2)cc1
O=S1CCN(Cc2ccc(-c3ccc4ncnc(Nc5ccc(OCc6ccccc6)c(F)c5)c4c3)o2)CC1
CNC(=O)c1cc(-c2ccc(F)cc2)cc(-c2ccc(S(=O)(=O)N3CCCC3)cc2)c1N
CNC(=O)c1cncc(C=Cc2c(C)cccc2C)c1
Nc1nccc(-c2c(-c3ccc(F)cc3)ncn2CCCN2CCOCC2)n1
COC(=O)Nc1nc2ccc(Oc3ccc(NC(=O)Nc4cc(C(F)(F)F)ccc4F)cc3)cc2s1
COc1cc2ncn(-c3cc(OCc4ccccc4Cl)c(C(N)=O)s3)c2cc1OC
Cc1nn(C)c2cc(N(C)c3ccnc(Nc4cccc(S(N)(=O)=O)c4)n3)ccc12
Clc1ccc(-c2nn3ncccc3c2-c2ccnc(Nc3ccccc3)n2)cc1
O=C(Nc1n[nH]c2cc(-c3ccc(F)cc3)ccc12)C1CC1
CN(c1ccc(NC(=O)NCCN2CCOCC2)cc1)c1ccnc(Nc2ccc(CS(C)(=O)=O)cc2)n1
O=C(Nc1ccc(Oc2ccc3nc(NC(=O)c4ccccc4)[nH]c3c2)cc1)Nc1cc(C(F)(F)F)ccc1F
